HEK293 tox – HEK 293 cell cytotoxicity | Potency, µM (titrated, usually from 115 µM), usual class: inhibitors | HEK 293 viability, ATP luminescence (CellTiter-Glo), 48-72 h | hit rate 6.6% among 94,000; also: nearly all actives have a fitted effect of over 60% in size
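Luminescence from cellular ATP, measured with CellTiter-Glo, indicates HEK 293 viability. Cells plated at 250 cells/well are treated with compound for 48 or 72 hr at 37 degree Celsius before reagent addition.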
3T3 cytotox – cytotoxic compounds in NIH 3T3 cells; hit rate 4.3% among 94,000; Potency, µM (series often up to 96.7 µM), usual class: inhibitors; NIH 3T3 viability, CellTiter-Glo ATP luminescence, 48-72 h; AID 1345082; also: nearly all actives have a fitted effect of over 55% in size
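Cytotoxicity was measured by CellTiter-Glo ATP luminescence after 48 or 72 h compound exposure at 37 °C. Mouse NIH 3T3 fibroblasts were seeded at 400 cells/well and dosed by 23 nL pin transfer.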
GPT2 inh – inhibitors of human GPT2 alanine aminotransferase. Potency, µM (highest dose often 57.7 µM), hits mostly inhibitors. Q8TD30. hit rate 0.25% among 100,000. AID 1671188. Recombinant GPT2, coupled pyruvate oxidase/HRP Amplex Red fluorescence; also: nearly all actives have a fitted effect of over 60% in size
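GPT2 10ng/uL, a-KG 250uM, L-Ala 2mM, HEPES pH7.5 + 0.0001% Tween; 30 min RT. Then Amplex mix (PO/HRP/ThPP), 30 min RT dark, fluorescence. AOA 50uM used as positive control.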
NPR1 antag – antagonists of human natriuretic peptide receptor Npr1; HEK293 hNpr1 GloSensor cGMP, ANP-stimulated luminescence; hit rate 1.6% among 76,000; Potency, µM (top dose mostly 46.3 µM), actives largely listed as inhibitors; P16066; calls by dose curve; also: nearly all actives have a fitted effect of over 60% in size
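Compound pre-incubated 30 min at room temperature on GloSensor-loaded HEK293 cells stably carrying hNpr1 and the pGS-40F cGMP biosensor. Stimulation uses hNppA at 0.1 nM final; luminescence is taken at baseline and 20 min post-agonist.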
Luciferase inh – blocks purified firefly luciferase enzyme activity; Potency, µM (titrated, usually from 115 µM), most hits filed as inhibitors; purified P. pyralis luciferase, luminescence, biochemical; hit rate 2.5% among 76,000; also: nearly all actives have a fitted effect of over 65% in size
Target sequence (P08659 whole entry, looked up): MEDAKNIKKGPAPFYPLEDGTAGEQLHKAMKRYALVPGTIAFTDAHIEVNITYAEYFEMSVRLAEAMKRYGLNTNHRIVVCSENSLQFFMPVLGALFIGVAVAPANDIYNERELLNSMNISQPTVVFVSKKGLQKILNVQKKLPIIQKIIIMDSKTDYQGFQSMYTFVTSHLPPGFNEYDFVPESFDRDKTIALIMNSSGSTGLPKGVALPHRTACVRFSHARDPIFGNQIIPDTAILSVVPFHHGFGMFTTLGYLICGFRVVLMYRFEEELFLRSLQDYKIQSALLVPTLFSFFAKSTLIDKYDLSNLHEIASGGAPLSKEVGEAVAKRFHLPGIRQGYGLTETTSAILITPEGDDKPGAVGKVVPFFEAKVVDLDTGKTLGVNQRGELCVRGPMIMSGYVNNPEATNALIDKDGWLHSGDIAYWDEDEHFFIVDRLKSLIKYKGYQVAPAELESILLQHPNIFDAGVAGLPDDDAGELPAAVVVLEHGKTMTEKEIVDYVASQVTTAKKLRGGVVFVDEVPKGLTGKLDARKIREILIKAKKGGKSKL
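Luminescence read by CCD imaging after purified firefly luciferase (10nM final) was added to substrate buffer holding 10uM D-luciferin and 10uM ATP, pH 7.5, pre-dosed with compound.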
Of the large screens only hits and unclear results are named; the others gave an inactive call; ! = a repeat was not active. Most compounds without a hit are left out; they make up all but 10% or so of the library. Unless noted, calls follow the shape of the dose curve; as a rule, active = well fitted curve in the direction sought with a large enough effect; inconclusive = small, poorly fitted or top-dose-only effect, or another doubt; inactive = no such curve, though single readings can be large; an effect the other way counts as inactive or inconclusive.

Cc1c(C(C)NC(=O)C(=O)c2ccco2)cnn1-c1cccc2ccccc12 (centres undefined)	HEK293 tox 45µM, 3T3 cytotox inconclusive
COC(=O)N1CC(N2C(=O)c3c(c(C)nn3-c3ccccc3)C2C(C)C)C1 (centres undefined)	HEK293 tox inconclusive (no result: GPT2 inh, NPR1 antag, Luciferase inh)
COc1ccc(C(=O)N2CCn3c(nn(-c4ccc(OC)cc4)c3=O)C2)cc1	3T3 cytotox inconclusive (no result: NPR1 antag, Luciferase inh)
O=C1N2CCCC2CN1C1CCN(Cc2ccc(C(F)(F)F)cc2)CC1 (centres undefined)	HEK293 tox 40µM, 3T3 cytotox inconclusive, NPR1 antag inconclusive
CN1CCCC1c1nc(C2CN(C(=O)CCc3nc4ccccc4s3)C2)no1 (centres undefined)	HEK293 tox inconclusive
COc1ccc(NC(=O)N2CCc3c(C(=O)Nc4ccccc4)cccc32)cc1	HEK293 tox inconclusive, 3T3 cytotox inconclusive, NPR1 antag 4.5µM, Luciferase inh inconclusive
O=C(C1CCN(Cc2ccccc2-c2cccnc2)CC1)N1CCC(c2ccccc2)CC1	HEK293 tox 35µM, 3T3 cytotox 45µM (no result: NPR1 antag, Luciferase inh)
O=C(NC1CCCC1)c1csc(N2CCN(c3cccc(Cl)c3)CC2)n1	HEK293 tox 35µM, 3T3 cytotox inconclusive
Cc1cc(NC(=O)CN2C(=O)NC(c3ccc(Cl)cc3)C3=C2COC3=O)ccc1Br (centres undefined)	HEK293 tox inconclusive, 3T3 cytotox 25µM
O=C(C1CCCN(c2nccc(Nc3ccccc3F)n2)C1)N1CCN(c2ncccn2)CC1 (centres undefined)	HEK293 tox inconclusive, 3T3 cytotox inconclusive (no result: NPR1 antag, Luciferase inh)
O=C(NCc1ccccc1F)c1ccc2c(c1)CN(Cc1ccc3c(c1)CCO3)CCO2	HEK293 tox 28µM, 3T3 cytotox inconclusive
Cc1nc(-c2ccc(F)cc2)n(CC(=O)Nc2cccc(C#N)c2)c(=O)c1CCO	HEK293 tox inconclusive, 3T3 cytotox inconclusive
CC(C)S(=O)(=O)N1CCc2c(c(CN3CCOCC3)nn2C)C1	none (no result: NPR1 antag, Luciferase inh)
Cn1cc(CN2CCNc3cc(-c4ccccc4)ncc3C2)cn1	HEK293 tox inconclusive, Luciferase inh 45µM
COc1ccc(NC(=O)Cn2c(-c3ccccc3)nc(C)c(CCO)c2=O)cc1OC	HEK293 tox inconclusive, 3T3 cytotox inconclusive
Cc1ccc(-c2cccc(CN3CCCC3C(=O)NCc3ccccc3)c2)cc1Cl (centres undefined)	HEK293 tox 50.1µM, 3T3 cytotox 44.7µM (no result: GPT2 inh, NPR1 antag, Luciferase inh)
CC1=C[C@@H](CNC(=O)c2ccccc2)[C@H](C(C)C)C[C@H]1Cc1nc2ccccc2n1C	HEK293 tox 25µM, 3T3 cytotox 32µM, NPR1 antag inconclusive
CCOC(=O)c1ccc(NC(=O)CN2C(=O)NC3(CCCCC3)C2=O)cc1	HEK293 tox inconclusive
COc1ccc(CCC(=O)N2CCCCCCNC(=O)[C@@H]3C[C@@H](c4nc(C(C)C)no4)C[C@@H]32)cc1	none
O=C1[C@@H]2C[C@@H](O)CN2C2(CN(Cc3ccccc3)C2)C(=O)N1Cc1ccccc1F	none
COc1cccc(-c2cccc(C(=O)N3CCN([S+](=O)([O-])c4ccccc4)CC3)c2)c1	HEK293 tox 35µM, 3T3 cytotox inconclusive (no result: NPR1 antag, Luciferase inh)
N#Cc1cccc(C(=O)NC2CCN(c3cc(-c4ccc(F)cc4)[nH]n3)C2)c1 (centres undefined)	HEK293 tox 45µM, 3T3 cytotox inconclusive, GPT2 inh inconclusive
COc1ccc(CCN(C)C(=O)CC(c2cccc(F)c2)c2cn(C)c3ccccc23)cc1OC (centres undefined)	HEK293 tox 39.8µM, 3T3 cytotox inconclusive
CCOC(=O)c1ccc(NC(=O)N2Cc3[nH]cnc3C[C@H]2c2nc(-c3ccc(C)cc3)no2)cc1	HEK293 tox inconclusive, 3T3 cytotox inconclusive, Luciferase inh 31.6µM
CN(C)c1nc2c(c(=O)[nH]1)CCN(Cc1ccc(F)c(Br)c1)CC2	none
COc1ccc2ccc(OCc3nc(C(=O)N4CCCNC(=O)C4)co3)cc2c1	HEK293 tox inconclusive, 3T3 cytotox inconclusive, NPR1 antag inconclusive, Luciferase inh inconclusive
Cc1cnc(C2CCOCC2)n1CC1CCN(C(=O)COc2ccccc2)CC1	none (no result: NPR1 antag, Luciferase inh)
CC1(c2ccccc2)N(Cc2ccccc2)C(=O)OC12CCN(Cc1cccnc1)CC2 (centres undefined)	HEK293 tox inconclusive, 3T3 cytotox 100µM
CC1=C[C@@H](CNC(=O)CCCC(=O)O)[C@H](C(C)C)C[C@H]1Cc1nc2ccncc2[nH]1	none
COc1ccccc1-c1ccc(C(=O)N2CCC(C(=O)NCCc3ccc(F)cc3)CC2)cc1	HEK293 tox inconclusive, 3T3 cytotox inconclusive (no result: NPR1 antag, Luciferase inh)
O=C(CCCc1ccccc1)N1CCCC1c1nc(C2CCOCC2)no1 (centres undefined)	HEK293 tox inconclusive
COc1ccc(-c2noc([C@@H]3Cc4nc[nH]c4CN3Cc3ccc(NC(C)=O)cc3)n2)cc1	GPT2 inh inconclusive, Luciferase inh 35µM
Cc1ccc(-c2nc(C(=O)NCc3ccc(Cl)cc3)no2)cc1	none
Cc1ccc(OCc2nc(C3CCCCN3C(=O)CCCc3nc(-c4ccc(C)cc4)no3)no2)cc1 (centres undefined)	HEK293 tox inconclusive, 3T3 cytotox inconclusive (no result: NPR1 antag, Luciferase inh)
Cc1nn(C)c(C)c1C(=O)N1CC(n2cc(COCC3CC3)nn2)C1	none (no result: NPR1 antag, Luciferase inh)
Cc1[nH]cnc1C(=O)N1CCOc2c(O)cc(-c3csc4ccccc34)cc2C1	HEK293 tox 44.7µM, 3T3 cytotox 79.4µM
O=C(NCCCc1ccccc1)c1nc2cccnc2n(CCc2ccccc2)c1=O	HEK293 tox inconclusive, 3T3 cytotox inconclusive (no result: NPR1 antag, Luciferase inh)
NCc1cccc(-c2ccc(F)cc2F)c1	HEK293 tox inconclusive, 3T3 cytotox inconclusive (no result: NPR1 antag, Luciferase inh)
Cc1ccc(NC(=O)Cn2c(-c3cccc(Cl)c3)nc(C)c(CCO)c2=O)cc1	HEK293 tox 25.1µM, 3T3 cytotox 39.8µM
COc1ccc(-c2ccc(C(=O)N3CCCCC3)cc2)nn1	HEK293 tox inconclusive, 3T3 cytotox 28.2µM (no result: GPT2 inh, NPR1 antag, Luciferase inh)
COc1ccc(OC)c(CN2CCNc3cnc(OCc4cccnc4)cc3C2)c1	HEK293 tox inconclusive, 3T3 cytotox inconclusive
O=[S+]1([O-])c2cccnc2O[C@@H](COCc2ccccc2)CN1Cc1ccc2c(c1)OCO2	HEK293 tox inconclusive, 3T3 cytotox inconclusive (no result: NPR1 antag, Luciferase inh)
O=C([C@@H]1C[C@H](F)CN1C(=O)Nc1cccc(C(F)(F)F)c1)N1CCc2ccccc2C1	HEK293 tox 31.6µM, 3T3 cytotox 22.4µM
O=C(CNC(=O)c1cccc(-c2ccsc2)c1)NCc1ccccc1F	none (no result: NPR1 antag, Luciferase inh)
Cc1ccc(C2Cn3nnc(C(=O)N4CCC(C(=O)NC5CCCC5)CC4)c3CO2)cc1 (centres undefined)	Luciferase inh 11µM
O=C1[C@@H]2C[C@@H](CN2Cc2ccc(Cl)cc2)Oc2ccccc2N1Cc1ccccc1	HEK293 tox 63µM, 3T3 cytotox 32µM, NPR1 antag inconclusive
CC(C)C(=O)N1CCN(c2nccc(Nc3ccccc3Cl)n2)CC1	HEK293 tox 39.8µM, 3T3 cytotox inconclusive (no result: NPR1 antag, Luciferase inh)
O=C(NCCc1ccccc1)c1nc2cccnc2n(CCc2ccccc2)c1=O	HEK293 tox inconclusive (no result: NPR1 antag, Luciferase inh)
Cc1ccc(C(=O)N2CCCC2C(=O)N2CCC(N3CCCC3=O)CC2)cc1 (centres undefined)	none (no result: NPR1 antag, Luciferase inh)
Cc1cccc(CNC(=O)c2ccc3c(c2)N(C)C2CCCCCN2C3=O)c1 (centres undefined)	HEK293 tox inconclusive

Compound activity deposited in PubChem by National Center for Advancing Translational Sciences (NCATS).
